Laboratory results from PubChem BioAssay (NCATS).
“And” between values parts separate entries of the source, which are not always exact repeats. Equal values may be shown once. A number with no mark means an inactive call. Results filed as inconclusive are left out. Entries that show only a call come without a potency. The source made the active and inactive calls. Unless noted, calls come from the whole dose curve; as a rule, active = well fitted curve in the direction sought with a large enough effect; inconclusive = small, poorly fitted or top-dose-only effect, or another doubt; inactive = no such curve, though single readings can be large; an effect the other way counts as inactive or inconclusive. Where a SMILES comes first, the peptide text is derived from it. [ ]: non-standard residue; d: D form. pGlu = O=C1CC[C@@H](C(=O)O)N1; Thz = O=C(O)[C@@H]1CSCN1

Assays:
[1] = target: Ubiquitin carboxyl-terminal hydrolase 1 (Homo sapiens) (UniProt O94782); experiment: Inhibitors of USP1/UAF1: Pilot qHTS (AID 504865); note: nearly all actives have a fitted effect of over 35% in size; note: potency is the fitted concentration of half-maximal effect
How it was run: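 In 50mM HEPES pH 7.8 containing 0.5mM EDTA, 1mM TCEP, 0.1 mg/ml BSA and 0.01% Tween-20, 1nM USP1/UAF1 is exposed to compound for 15 min, then Ub-Rho (150nM final) is added and fluorescence is read over time.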

[2] = target: Estrogen receptor (Homo sapiens) (UniProt P03372); experiment: qHTS assay for small molecule antagonists of estrogen receptor alpha signaling (AID 588513; active = well fitted curve in the direction sought with a large enough effect in the signal ratio, with a control signal flat, not every such curve was filed as active; the % refers to the signal ratio)
How it was run: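 Fluorescence from CCF4 substrate after 2 h at room temperature gave reporter activity; cells had been exposed to compound and 0.5nM 17-beta-estradiol for 18 h at 37 C. Hill-equation fitting yielded IC50 and maximal response.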

[3] = target: Glucocorticoid receptor (Homo sapiens) (UniProt P04150); experiment: qHTS assay for small molecule agonists of glucocorticoid receptor signaling (AID 588532; active = well fitted curve in the direction sought with a large enough effect in the signal ratio, with a control signal flat; the % refers to the signal ratio); conditions: HeLa MMTV-bla, beta-lactamase ratio, agonist, 18 h; stronger effect = higher value; percent of dexamethasone control, DMSO zero
How it was run: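 Cells were plated and rested 3-5 h at 37 C, compounds were added in titration and incubated 18 h, then CCF4 substrate was loaded for 2 h at RT before reading blue/green fluorescence. EC50 came from Hill-equation fitting.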

[4] = qHTS for Inhibitors of ATXN expression: Validation (AID 588378); note: series mostly up to about 57 µM; nearly all actives have a fitted effect of over 75% in size
How it was run: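 Compounds were pinned onto attached HEK293 cells carrying an ATXN2-firefly luciferase construct and incubated 24 hrs at 37 degrees C. Each well then received a fluorescent viability reagent followed by luciferase substrate for end-point luminescence.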

[5] = target: DNA dC->dU-editing enzyme APOBEC-3G (Homo sapiens) (UniProt Q9HC16); experiment: qHTS for inhibitors of Vif-A3G interactions: Validation (AID 588379)
How it was run: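 HeLa cells stably expressing Vif and A3G-eYFP, 700 cells/well, incubated overnight at 37 deg C, then exposed to compound overnight at 37 deg C. Inhibition of Vif-mediated degradation read as increased yellow fluorescence (Ex 488/Em 500-530) by laser-scanning cytometry.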

[6] = qHTS for Inhibitors of ATXN expression: Validation of Cytotoxic Assay (AID 588349);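 note: cells exposed to compound for 72 hr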; note: potency is the fitted concentration of half-maximal effect
How it was run: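 HEK293, compound dose series, 72 hr / 37 degrees C; viability via CellTiter Glo (intracellular ATP).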

[7] = target: Androgen receptor (Homo sapiens) (UniProt P10275); experiment: qHTS assay for small molecule agonists of androgen receptor signaling (AID 588515; active = well fitted curve in the direction sought with a large enough effect in the signal ratio, with a control signal flat; the % refers to the signal ratio); conditions: AR-UAS-bla HEK293, beta-lactamase ratio, agonist 16 h; stronger effect = higher value
How it was run: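 EC50 and efficacy came from Hill fits of titrations (up to 92 uM) normalized to 30 nM R1881 as 100% and DMSO as 0%. Compound exposure was 16 h at 37 C on AR-UAS-bla HEK293 cells, with a 405/460/530 nm CCF4 fluorescence read.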

[8] = target: Bile acid receptor (Homo sapiens) (UniProt Q96RI1); experiment: qHTS assay for small molecule antagonists of farnesoid X receptor signaling (AID 588526; calls by dose curve)
How it was run: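 Antagonist mode: titrated compounds tested against chenodeoxycholic acid stimulation (normalized to 50 uM CDCA and DMSO) in GeneBLAzer HEK293T cells for 16 h. Beta-lactamase read by CCF4 fluorescence; IC50 from Hill fits.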

[9] = target: Androgen receptor (Homo sapiens) (UniProt P10275); experiment: qHTS assay for small molecule antagonists of androgen receptor signaling (AID 588516; active = well fitted curve in the direction sought with a large enough effect in the signal ratio, with a control signal flat, not every such curve was filed as active; the % refers to the signal ratio)
How it was run: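 Cells were plated and incubated 5 h, compounds added in titration, then R1881 (10 nM final) as agonist. After 16 h at 37 C, CCF4 substrate was loaded for 2 h at room temperature and fluorescence measured.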

Sequence of Ubiquitin carboxyl-terminal hydrolase 1 (Homo sapiens) (O94782 whole entry, looked up): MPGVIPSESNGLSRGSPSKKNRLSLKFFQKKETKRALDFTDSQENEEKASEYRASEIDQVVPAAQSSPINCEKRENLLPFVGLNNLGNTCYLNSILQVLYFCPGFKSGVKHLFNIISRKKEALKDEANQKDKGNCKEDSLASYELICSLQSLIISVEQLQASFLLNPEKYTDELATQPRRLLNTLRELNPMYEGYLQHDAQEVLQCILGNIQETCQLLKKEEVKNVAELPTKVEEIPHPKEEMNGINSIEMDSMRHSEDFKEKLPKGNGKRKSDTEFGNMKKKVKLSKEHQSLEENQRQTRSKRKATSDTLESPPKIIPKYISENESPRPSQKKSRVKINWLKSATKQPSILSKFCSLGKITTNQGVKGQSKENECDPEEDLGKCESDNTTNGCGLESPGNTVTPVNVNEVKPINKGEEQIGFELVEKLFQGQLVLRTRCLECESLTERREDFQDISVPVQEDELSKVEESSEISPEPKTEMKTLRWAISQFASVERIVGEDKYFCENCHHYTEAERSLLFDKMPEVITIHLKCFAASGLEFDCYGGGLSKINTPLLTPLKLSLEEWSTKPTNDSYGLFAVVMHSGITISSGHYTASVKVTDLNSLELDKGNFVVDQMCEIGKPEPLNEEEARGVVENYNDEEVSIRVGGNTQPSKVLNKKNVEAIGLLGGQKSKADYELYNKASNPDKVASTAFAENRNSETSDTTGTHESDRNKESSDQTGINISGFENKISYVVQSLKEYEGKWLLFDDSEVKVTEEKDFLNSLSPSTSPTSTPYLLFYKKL
Sequence of Estrogen receptor (Homo sapiens) (P03372 whole entry, looked up): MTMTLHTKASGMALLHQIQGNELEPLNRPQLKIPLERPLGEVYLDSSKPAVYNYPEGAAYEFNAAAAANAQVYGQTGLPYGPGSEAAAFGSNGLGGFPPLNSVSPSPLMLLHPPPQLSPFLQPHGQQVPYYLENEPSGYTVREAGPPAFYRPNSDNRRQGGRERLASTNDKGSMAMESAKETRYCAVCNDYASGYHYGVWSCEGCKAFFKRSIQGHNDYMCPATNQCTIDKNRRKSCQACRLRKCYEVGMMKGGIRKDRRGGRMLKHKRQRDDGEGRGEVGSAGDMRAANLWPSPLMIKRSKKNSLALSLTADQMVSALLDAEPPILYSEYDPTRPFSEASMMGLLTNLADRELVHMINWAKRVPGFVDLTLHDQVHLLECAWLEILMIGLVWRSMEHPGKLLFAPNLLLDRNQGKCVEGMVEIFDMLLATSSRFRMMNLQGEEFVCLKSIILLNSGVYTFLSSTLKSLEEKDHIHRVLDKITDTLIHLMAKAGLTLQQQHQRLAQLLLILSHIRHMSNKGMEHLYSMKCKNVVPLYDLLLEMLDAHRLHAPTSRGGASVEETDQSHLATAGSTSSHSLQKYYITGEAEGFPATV
Sequence of Androgen receptor (Homo sapiens) (P10275 whole entry, looked up): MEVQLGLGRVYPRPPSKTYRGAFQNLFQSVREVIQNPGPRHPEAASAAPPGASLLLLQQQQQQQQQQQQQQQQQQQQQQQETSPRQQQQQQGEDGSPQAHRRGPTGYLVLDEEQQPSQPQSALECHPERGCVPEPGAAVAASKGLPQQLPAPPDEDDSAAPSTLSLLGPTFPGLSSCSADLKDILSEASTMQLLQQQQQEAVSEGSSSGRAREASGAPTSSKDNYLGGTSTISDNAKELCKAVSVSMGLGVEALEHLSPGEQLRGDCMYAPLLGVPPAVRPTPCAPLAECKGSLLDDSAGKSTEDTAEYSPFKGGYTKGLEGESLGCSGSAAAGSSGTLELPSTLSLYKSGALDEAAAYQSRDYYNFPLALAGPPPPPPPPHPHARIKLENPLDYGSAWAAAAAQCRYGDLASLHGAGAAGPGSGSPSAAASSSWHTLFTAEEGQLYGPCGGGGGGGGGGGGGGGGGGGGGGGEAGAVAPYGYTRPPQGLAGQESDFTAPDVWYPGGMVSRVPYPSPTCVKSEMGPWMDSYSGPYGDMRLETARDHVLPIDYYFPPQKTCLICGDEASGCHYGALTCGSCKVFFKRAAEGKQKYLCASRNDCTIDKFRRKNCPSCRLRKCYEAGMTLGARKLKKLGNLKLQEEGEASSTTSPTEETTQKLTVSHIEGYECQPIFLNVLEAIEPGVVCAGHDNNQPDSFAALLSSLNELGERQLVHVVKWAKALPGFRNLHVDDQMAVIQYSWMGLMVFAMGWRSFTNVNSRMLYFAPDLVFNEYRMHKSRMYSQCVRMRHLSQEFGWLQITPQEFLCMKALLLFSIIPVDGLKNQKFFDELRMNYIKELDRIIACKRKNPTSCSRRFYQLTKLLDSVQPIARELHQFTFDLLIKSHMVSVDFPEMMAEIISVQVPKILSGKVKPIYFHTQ
Sequence of Glucocorticoid receptor (Homo sapiens) (P04150 whole entry, looked up): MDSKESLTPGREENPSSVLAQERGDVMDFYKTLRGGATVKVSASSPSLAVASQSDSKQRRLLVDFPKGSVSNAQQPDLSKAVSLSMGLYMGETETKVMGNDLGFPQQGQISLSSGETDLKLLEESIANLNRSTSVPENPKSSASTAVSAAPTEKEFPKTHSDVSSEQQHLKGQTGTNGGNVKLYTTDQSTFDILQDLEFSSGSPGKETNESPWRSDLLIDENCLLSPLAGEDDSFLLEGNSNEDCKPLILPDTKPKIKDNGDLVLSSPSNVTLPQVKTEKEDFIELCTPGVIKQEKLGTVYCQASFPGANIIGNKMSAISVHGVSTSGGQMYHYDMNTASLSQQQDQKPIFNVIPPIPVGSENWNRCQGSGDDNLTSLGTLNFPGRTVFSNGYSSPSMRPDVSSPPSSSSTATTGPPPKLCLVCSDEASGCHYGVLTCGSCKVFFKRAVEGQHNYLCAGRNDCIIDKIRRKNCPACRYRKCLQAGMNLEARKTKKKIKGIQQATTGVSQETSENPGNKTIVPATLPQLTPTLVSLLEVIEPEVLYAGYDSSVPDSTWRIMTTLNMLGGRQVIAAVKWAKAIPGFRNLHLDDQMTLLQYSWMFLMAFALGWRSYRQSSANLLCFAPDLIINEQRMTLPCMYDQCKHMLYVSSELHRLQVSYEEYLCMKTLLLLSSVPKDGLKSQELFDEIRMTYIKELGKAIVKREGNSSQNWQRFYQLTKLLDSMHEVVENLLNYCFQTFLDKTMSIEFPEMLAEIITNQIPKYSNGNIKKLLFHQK
Sequence of DNA dC->dU-editing enzyme APOBEC-3G (Homo sapiens) (Q9HC16 whole entry, looked up): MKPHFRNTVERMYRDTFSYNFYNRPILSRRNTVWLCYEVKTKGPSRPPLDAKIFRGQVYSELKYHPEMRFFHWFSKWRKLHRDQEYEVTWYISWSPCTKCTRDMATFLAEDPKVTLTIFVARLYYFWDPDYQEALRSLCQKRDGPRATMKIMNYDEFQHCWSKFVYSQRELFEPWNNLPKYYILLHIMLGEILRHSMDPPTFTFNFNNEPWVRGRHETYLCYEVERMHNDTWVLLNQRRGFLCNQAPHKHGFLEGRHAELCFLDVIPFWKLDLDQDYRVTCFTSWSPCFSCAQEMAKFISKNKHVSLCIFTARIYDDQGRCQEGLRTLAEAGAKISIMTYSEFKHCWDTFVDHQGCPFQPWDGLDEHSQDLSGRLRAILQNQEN
Sequence of Bile acid receptor (Homo sapiens) (Q96RI1 whole entry, looked up): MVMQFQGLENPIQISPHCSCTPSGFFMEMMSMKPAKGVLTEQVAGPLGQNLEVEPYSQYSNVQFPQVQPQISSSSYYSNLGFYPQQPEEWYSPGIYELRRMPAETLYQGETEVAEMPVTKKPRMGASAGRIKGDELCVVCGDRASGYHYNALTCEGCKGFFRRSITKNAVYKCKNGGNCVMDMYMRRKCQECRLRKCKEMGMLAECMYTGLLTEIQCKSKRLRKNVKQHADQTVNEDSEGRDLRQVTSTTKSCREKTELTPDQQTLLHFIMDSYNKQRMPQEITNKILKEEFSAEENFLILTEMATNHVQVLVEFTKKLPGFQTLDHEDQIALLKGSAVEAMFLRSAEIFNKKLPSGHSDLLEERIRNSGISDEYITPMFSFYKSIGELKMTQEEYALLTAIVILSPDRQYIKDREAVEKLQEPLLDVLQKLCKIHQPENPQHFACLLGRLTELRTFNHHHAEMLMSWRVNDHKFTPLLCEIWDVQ

**Q.** For CCCCCCCCCCCCCCCC(=O)OC(C)C, which Potency [1] is on record?
**A.** inactive

**Q.** Which Potency [1] does the source give for COc1cc(NC(C)CCCN)c2ncccc2c1 (stereo not given) here?
**A.** 39.8 µM (active)

**Q.** Which Potency [1] does the source give for CCOC(=O)c1ccccc1O here?
**A.** inactive

**Q.** Which Potency [1] does the source give for O=C(O)[C@H](O)[C@@H](O)[C@H](O)[C@H](O)CO here?
**A.** inactive

**Q.** Which Potency [1] does the source give for Cc1[nH]cnc1CN1CCc2c(c3ccccc3n2C)C1=O here?
**A.** inactive

**Q.** Which Potency [1] does the source give for COc1cc2c3cc1Oc1cc(ccc1O)C[C@@H]1c4c(cc(OC)c(O)c4Oc4ccc(cc4)C[C@@H]3N(C)CC2)CC[N+]1(C)C here?
**A.** inactive

**Q.** Which Potency [1] does the source give for CC(C(=O)O)c1ccc2c(c1)[nH]c1ccc(Cl)cc12 (stereo not given) here?
**A.** inactive

**Q.** For O=C1CC[C@@H](C(=O)N2CSC[C@H]2C(=O)O)N1 ([pGlu]-[Thz]-OH), which Potency [1] is on record?
**A.** inactive

**Q.** Which Potency [1] does the source give for Cc1c(N)c(=O)n(-c2ccccc2)n1C here?
**A.** inactive

**Q.** For CCCC1(C)C(C#N)(C#N)C1(C#N)C#N, which Potency [1] is on record?
**A.** 10 µM (active)

**Q.** What does the source list for COc1cc(/C=C/C(=O)CC(=O)/C=C/c2ccc(O)c(OC)c2)ccc1O?
**A.** Potency [1]: 12.6 µM (active); outcome [2]: inactive; activation [3]: -12.9%

**Q.** For COc1ccc(NC(=O)/C=C/c2ccc(Cl)cc2)cc1, which Potency [4] is on record?
**A.** inactive

**Q.** Which Potency [1] does the source give for CC1(C)C[C@@H]1C(=O)N/C(=C\CCCCSC[C@H](N)C(=O)O)C(=O)O here?
**A.** inactive

**Q.** Which Potency [5] does the source give for N[C@H](CCCP(=O)(O)O)C(=O)O here?
**A.** inactive

**Q.** Which Potency [1] does the source give for O=C1/C(=C/c2ccsc2)CC/C1=C\c1cccs1 here?
**A.** inactive

**Q.** And the Potency [6]?
**A.** inactive

**Q.** And the Potency [4]?
**A.** inactive

**Q.** What does the source list for N#C/C(=C\c1ccc(O)c(O)c1)C(=O)c1ccc(O)c(O)c1?
**A.** Potency [1]: inactive; Potency [6]: inactive; Potency [4]: inactive

**Q.** For Nc1nc2ccc([N+](=O)[O-])cc2s1, which activation [7] is on record?
**A.** -6.41%

**Q.** For Oc1c(Br)cc(Br)c2cccnc12, which Potency [1] is on record?
**A.** inactive

**Q.** What does the source list for Nc1ccc(O)c([N+](=O)[O-])c1?
**A.** outcome [2]: inactive; activation [3]: 3.32%

**Q.** With O=C(OCc1ccccc1)c1ccccc1 as the compound, how does the Potency [1] read?
**A.** inactive

**Q.** And the outcome [8]?
**A.** inactive

**Q.** And the activation [3]?
**A.** -9.71%

**Q.** Which Potency [1] does the source give for Nc1ccc(O)c(C(=O)O)c1 here?
**A.** 39.8 µM (active) and 11.2 µM (active)

**Q.** What about the outcome [2] of the same compound?
**A.** inactive

**Q.** And the outcome [8]?
**A.** inactive

**Q.** What about the activation [3] of the same compound?
**A.** 1.83% and -3.75%

**Q.** For S=c1[nH]c2ccccc2s1, which Potency [1] is on record?
**A.** inactive

**Q.** And the outcome [8]?
**A.** inactive

**Q.** And the activation [3]?
**A.** -4.66% and -1.91%

**Q.** With O=C(O)/C=C\C(=O)O as the compound, how does the activation [3] read?
**A.** -2.26%

**Q.** With COc1cc(CNC(=O)CCCC/C=C/C(C)C)ccc1O as the compound, how does the Potency [5] read?
**A.** inactive

**Q.** What about the outcome [2] of the same compound?
**A.** inactive

**Q.** What about the outcome [8] of the same compound?
**A.** inactive

**Q.** What about the activation [3] of the same compound?
**A.** -1.19% and -3.69%

**Q.** For CN(C)c1ccc(N=NS(=O)(=O)O)cc1, which activation [7] is on record?
**A.** -16.2%

**Q.** What about the outcome [9] of the same compound?
**A.** inactive

**Q.** What about the activation [3] of the same compound?
**A.** 14.4% and -3.49%

**Q.** With Nc1ccc([N+](=O)[O-])cc1O as the compound, how does the outcome [2] read?
**A.** inactive

**Q.** And the activation [3]?
**A.** -6.1% and -0.626%

**Q.** With N.N.N.N.N.N.N.N.N.N.N.N.N.N.O.O.[Ru+4].[Ru+5].[Ru+5] as the compound, how does the Potency [6] read?
**A.** 28.2 µM (active)

**Q.** For O=c1cc(-c2ccccc2)oc2ccccc12, which outcome [2] is on record?
**A.** inactive

**Q.** And the activation [7]?
**A.** -23.6% and -8.95%

**Q.** What about the activation [3] of the same compound?
**A.** -9.59% and -14.8%

**Q.** For Nc1cc(-c2ccncc2)c[nH]c1=O, which activation [7] is on record?
**A.** 4.65%

**Q.** And the outcome [9]?
**A.** inactive

**Q.** And the activation [3]?
**A.** -4.52%

**Q.** With CC(C)NCC(O)COc1cccc2ccccc12 (stereo not given) as the compound, how does the Potency [1] read?
**A.** inactive

**Q.** And the outcome [8]?
**A.** inactive

**Q.** With CC(C)OC(=O)c1cc(C(=O)OC(C)C)cc([N+](=O)[O-])c1 as the compound, how does the activation [3] read?
**A.** -0.933%

**Q.** With CCCCCCCCCCCCCCCCCC(=O)O as the compound, how does the Potency [1] read?
**A.** inactive

**Q.** And the outcome [2]?
**A.** inactive

**Q.** What does the source list for N=C1N=C(N)c2cc3ccccc3cc21?
**A.** outcome [2]: inactive; activation [3]: 0.184%
